The source of these data is PubChem BioAssay (NCI).

Some test systems named below: NCI-H23 lung; NCI-H226 lung; NCI-H322M lung; HOP-62 NSCLC; NCI-H460 lung; HOP-92 NSCLC; NCI-H522 lung; A549/ATCC NSCLC; 786-0 renal; COLO 205 colon; DU-145 prostate; K-562 leukemia; MALME-3M melanoma; MDA-MB-231 breast; RXF 393 renal; SF-268 CNS; SF-295 CNS; SF-539 CNS; UACC-257 melanoma; M14 melanoma.
Common to all, as to experiment: NCI-60 one-dose screen, 48 h (100 = growth as untreated, 0 = no growth, -100 = all killed)
Holding throughout (conditions): 10 µM unless noted

This is part of a sample that, as a whole, favours compounds with a hit. Of some 83,000 tested, about 20% had one in any assay.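 For each line, cells grew in 96-well plates with the test compound present at a single concentration for 48 hours.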 Values without a mark were called inactive. Calls of active or inactive are those of the source. How the source made its calls: active means growth percent below 10; inactive means the rest.

For `CN1CCN(Cc2ccc(NC(=O)c3cncc(C#Cc4cnn5ccccc45)c3)cc2C(F)(F)F)CC1`, the growth in the assay with NCI-H23 lung was -43.9% (active); in the assay on NCI-H226 lung it was -11.6% (active); with NCI-H322M lung it was -2.81% (active); with HOP-62 NSCLC it was -15.4% (active); with NCI-H460 lung, -22.5% (active); in the assay with HOP-92 NSCLC it was -7.15% (active). For the same compound, the growth with NCI-H522 lung is -14.7% (active); in the assay with A549/ATCC NSCLC, 4.64% (active); with 786-0 renal, 4.29% (active); in the assay with COLO 205 colon it was -33.6% (active); in the assay with DU-145 prostate, 4.16% (active); in the assay on K-562 leukemia it was 1.13% (active). Moreover, the growth is -61.3% (active) in the assay with MALME-3M melanoma; -7.64% (active) in the assay on MDA-MB-231 breast; -44.8% (active) in the assay on RXF 393 renal; -32.8% (active) with SF-268 CNS; 20.7% in the assay with SF-295 CNS; -58.4% (active) with SF-539 CNS. In addition, the growth was 11% in the assay on UACC-257 melanoma and -39.6% (active) with M14 melanoma.

For the compound `CC[C@H](CC[C@@H](C)[C@H]1CC[C@H]2[C@@H]3CC[C@@H]4CC(=O)/C(=C\c5ccncc5)C[C@]4(C)[C@H]3CC[C@]12C)C(C)C`, the growth with NCI-H23 lung is 99.4%; in the assay with NCI-H226 lung it was 103%; in the assay on NCI-H322M lung, 98.3%; with HOP-62 NSCLC it was 99.3%; with NCI-H460 lung, 109%; in the assay with HOP-92 NSCLC it was 91.5%. For the same compound, the growth in the assay on NCI-H522 lung is 95.3%; in the assay on A549/ATCC NSCLC it was 99.2%; with 786-0 renal, 95.7%; in the assay on COLO 205 colon, 107%; in the assay with DU-145 prostate, 109%; in the assay with K-562 leukemia, 97%. In addition, the growth in the assay with MALME-3M melanoma was 100%; in the assay with MDA-MB-231 breast it was 104%; with RXF 393 renal, 109%; in the assay with SF-268 CNS, 107%; in the assay on SF-295 CNS it was 99.2%; in the assay on SF-539 CNS it was 103%. The results for the growth in the assay on UACC-257 melanoma and with M14 melanoma were 106% and 104%, respectively.

In the case of `Cn1cc(-c2nc(-c3c[nH]c4ccncc34)cs2)c2cc(Br)ccc21`, the growth is -64.2% (active) in the assay with NCI-H23 lung; 0.662% (active) in the assay on NCI-H226 lung; -93.1% (active) in the assay on NCI-H322M lung; -69.7% (active) in the assay on HOP-62 NSCLC; -71.4% (active) in the assay with NCI-H460 lung; -91.9% (active) with HOP-92 NSCLC. For the same compound, the growth is -70.8% (active) in the assay with NCI-H522 lung; -70.3% (active) with A549/ATCC NSCLC; -78.5% (active) in the assay with 786-0 renal; -71.1% (active) with COLO 205 colon; -95.9% (active) in the assay on DU-145 prostate; -54.2% (active) in the assay with K-562 leukemia. The growth with MALME-3M melanoma is -79.2% (active); in the assay on MDA-MB-231 breast, -80.7% (active); with RXF 393 renal, -94.4% (active); with SF-268 CNS, -73.7% (active); in the assay with SF-295 CNS, -78% (active); with SF-539 CNS it was -98% (active). Also, the results for the growth in the assay with UACC-257 melanoma and in the assay with M14 melanoma were -46.4% (active) and -74.2% (active), respectively.

Consider `CC1COCC(C)N1C1=C(Cl)C(=O)c2ccccc2C1=O` (stereo not given), for which the growth with NCI-H23 lung is 63%; in the assay with NCI-H226 lung, 97.3%; in the assay on NCI-H322M lung, 94%; in the assay with HOP-62 NSCLC, 99.2%; in the assay with NCI-H460 lung it was 104%; in the assay on HOP-92 NSCLC, 53.4%. The growth in the assay on NCI-H522 lung was 36.3%; with A549/ATCC NSCLC, 97.1%; in the assay on 786-0 renal, 102%; with COLO 205 colon it was 104%; in the assay on DU-145 prostate, 97.9%; with K-562 leukemia, 0.947% (active). Further, the growth was 75.3% in the assay on MALME-3M melanoma; 67.4% in the assay on MDA-MB-231 breast; 61.3% in the assay on RXF 393 renal; 90.8% in the assay with SF-268 CNS; 102% in the assay on SF-295 CNS; 104% in the assay with SF-539 CNS. For the same compound, the growth with UACC-257 melanoma was 37.1%; in the assay on M14 melanoma it was 80.6%.

Regarding `COc1cc2c3c(n(CCCCNCCCn4c5c(c6cc(OC)c(OC)cc6c4=O)C(=O)c4cc6c(cc4-5)OCO6)c(=O)c2cc1OC)-c1cc2c(cc1C3=O)OCO2`, the growth in the assay on NCI-H23 lung was 95.3%; in the assay with NCI-H226 lung, 106%; with NCI-H322M lung it was 90.5%; with HOP-62 NSCLC, 90.5%; with NCI-H460 lung, 106%; with HOP-92 NSCLC it was 87%. Further, the growth is 86.8% with NCI-H522 lung; 90.3% with A549/ATCC NSCLC; 109% with 786-0 renal; 103% in the assay on COLO 205 colon; 99.1% in the assay on DU-145 prostate; 85.7% with K-562 leukemia. Also, the growth was 81.8% in the assay with MALME-3M melanoma; 90.4% in the assay with MDA-MB-231 breast; 107% with RXF 393 renal; 89.5% in the assay with SF-268 CNS; 99.9% in the assay on SF-295 CNS; 92.8% in the assay with SF-539 CNS. Also, the results for the growth in the assay on UACC-257 melanoma and in the assay on M14 melanoma were 94.8% and 96.3%, respectively.

In the case of `Cc1ccc(-c2nc(C(Cl)Cl)nc3cc(C)nn23)cc1`, the growth with NCI-H23 lung was -18.4% (active); in the assay on NCI-H226 lung, 70.2%; with NCI-H322M lung it was -24.9% (active); with HOP-62 NSCLC, 7.49% (active); in the assay on NCI-H460 lung it was -64.8% (active); with HOP-92 NSCLC, 35%. The growth is 4.52% (active) in the assay on NCI-H522 lung; -4.14% (active) with A549/ATCC NSCLC; 81.8% in the assay on 786-0 renal; -36.6% (active) in the assay with COLO 205 colon; -12.6% (active) in the assay with DU-145 prostate; 11.2% in the assay with K-562 leukemia. Also, the growth is -12.2% (active) in the assay on MALME-3M melanoma; 8.58% (active) with MDA-MB-231 breast; -66% (active) in the assay with RXF 393 renal; 21.4% in the assay with SF-268 CNS; 17.8% with SF-295 CNS; 35.1% in the assay with SF-539 CNS. Moreover, the growth is 55.8% in the assay with UACC-257 melanoma and -9.67% (active) in the assay on M14 melanoma.

Take `COc1ccc(C2C3=C(COC3=O)N(CCO)c3cc4c(cc32)OCCO4)cc1OC` (stereo not given): the growth in the assay with NCI-H23 lung is 34.3%; in the assay with NCI-H226 lung it was 41.2%; in the assay with NCI-H322M lung it was 51.4%; with HOP-62 NSCLC it was 46.3%; with NCI-H460 lung it was 10.4%; with HOP-92 NSCLC it was 40.8%. For the same compound, the growth was -13.9% (active) with NCI-H522 lung; 51.2% with A549/ATCC NSCLC; 27.7% with 786-0 renal; -4.68% (active) with COLO 205 colon; 14.6% in the assay with DU-145 prostate; 27.6% in the assay on K-562 leukemia. Besides, the growth in the assay on MALME-3M melanoma is 41.7%; in the assay with MDA-MB-231 breast, 56.8%; with RXF 393 renal, 5.27% (active); with SF-268 CNS, 51.7%; with SF-295 CNS it was 3.18% (active); with SF-539 CNS it was -2.02% (active). For the same compound, the growth in the assay with UACC-257 melanoma is 44.1%; with M14 melanoma it was 13.6%.
